The campaign covered roughly 69,000 compounds. About 1,000 (1.4%) showed an effect of 50% or more. The sample as a whole holds a higher share of strong results than the screen did.
Test system: Leishmania donovani
Assay: Leishmania intramacrophage assay
Assay type: functional, organism-based
Set-up: scale not given: in the data most compounds retested in dose-response had high values

COc1ccc(C(=O)C2CCCN(c3nccc(N)n3)C2)c(C)c1 (centres undefined)
Percent Effect (30.3 µM, […]): 44.3%

CCc1nc(C)cc(N2CCCC(C(=O)c3ccc(OC)cc3C)C2)n1 (centres undefined)
Percent Effect (30.3 µM, […]): 50.79%

COc1ccc(C(=O)C2CCCN(c3cc(N)ncn3)C2)c(C)c1 (centres undefined)
Percent Effect (30.3 µM, […]): 55.56%

COc1ccc(C(=O)C2CCCN(c3cc(OC)ncn3)C2)c(C)c1 (centres undefined)
Percent Effect (30.3 µM, […]): 27.19%

COc1ccc(C(=O)C2CCCN(c3cnccn3)C2)c(C)c1 (centres undefined)
Percent Effect (30.3 µM, […]): 7.713%

CC1(C)COCCN1C(=O)CCc1nc(-c2ccncc2)no1
Percent Effect (30.3 µM, […]): 0.2365%

CC1CCN(CC(=O)NC2CCN(C(C)c3ccccc3)CC2)CC1.Cl (centres undefined)
Percent Effect (30.3 µM, […]): 0.5624%

CCn1ccc(-c2cc(NCCCOc3cccc(C)c3)nc(C)n2)n1
Percent Effect (30.3 µM, […]): 7.258%

COc1ccccc1OCCNCCn1cccn1
Percent Effect (30 µM): 30.77%

CCn1ccc(-c2cc(NCCCOc3ccccc3C)nc(C)n2)n1
Percent Effect (30.3 µM, […]): 56.31%

Cc1ccc(C(=O)N2C[C@@H](N3CCN(C)CC3)[C@H]3OCCC[C@H]32)cn1
Percent Effect (30.3 µM, […]): 22.91%

CNC(=O)[C@@H]1C[C@H]2CN(Cc3nccs3)C[C@H]2N1C.O=C(O)C(F)(F)F.O=C(O)C(F)(F)F
Percent Effect (30 µM, 30.03 µM): 9.102%

CC1CN(C(=O)c2cc(=O)[nH]c3ccc(F)cc23)CCO1 (centres undefined)
Percent Effect (30.3 µM, […]): -3.043%

CN(C)C[C@@H]1[C@H]2CN(C(=O)c3cc(=O)[nH]c4ccc(F)cc34)C[C@@H]12
Percent Effect (30.3 µM, […]): 55.47%

CN(C)C[C@H]1C[C@@H](CO)CN(C(=O)c2cc(=O)[nH]c3cc(F)ccc23)C1
Percent Effect (30.3 µM, […]): 30.17%

CCOC(=O)C1CCN(c2nccc(-n3nc(C)cc3C)n2)CC1
Percent Effect (30.3 µM, […]): 24.33%

Cc1cnc(N2CC(C(=O)N3CCOCC3)C3(CCOCC3)C2)nc1 (centres undefined)
Percent Effect (30.3 µM, […]): 0.6566%

Cn1ccc(C(=O)N2CCCC(Cc3cccc4ncccc34)C2)n1 (centres undefined)
Percent Effect (30 µM, 30.03 µM): 74.08%

COCCNc1cc(-c2cccc(C(=O)O)c2C)c2cc[nH]c2n1
Percent Effect (30.3 µM, […]): 27.05%

Cc1cc(C(=O)NCCN2CCCC(C)C2)nn1C(C)(C)C (centres undefined)
Percent Effect (30.3 µM, […]): 12.01%

CN(C)C(=O)c1cncnc1-c1ccc(CNC(=O)C2CCCO2)cc1 (centres undefined)
Percent Effect (30.3 µM, […]): -46.25%

O=C1CC2(CCN(CCO)CC2)CN1Cc1cc(F)cc(F)c1
Percent Effect (30 µM, 30.03 µM): 24.96%

O=C1CC2(CCN(CC3CCOC3)CC2)CN1Cc1cc(F)cc(F)c1 (centres undefined)
Percent Effect (30 µM, 30.03 µM): 41.14%

O=C1CC2(CCN(CC3CC3)CC2)CN1Cc1cc(F)cc(F)c1
Percent Effect (30.3 µM, […]): 59.82%

Cc1cc(C(N)=O)c2c(Br)cccc2n1
Percent Effect (30.3 µM, […]): -10.76%

c1cnn(CC2CN(c3ncnc4sccc34)CCO2)c1 (centres undefined)
Percent Effect (30 µM, 30.03 µM): 57.28%

Cc1cnn(CC2CN(c3ncnc4[nH]ccc34)CCO2)c1 (centres undefined)
Percent Effect (30 µM): 4.128%

Cc1cnn(CC2CN(c3ncnc4ccsc34)CCO2)c1 (centres undefined)
Percent Effect (30 µM, 30.03 µM): 66.34%

c1nc(N2CCOC(Cn3cncn3)C2)c2sccc2n1 (centres undefined)
Percent Effect (30.3 µM, […]): 23.8%

c1ccc2c(N3CCOC(Cn4cccn4)C3)ncnc2c1 (centres undefined)
Percent Effect (30.3 µM, […]): -0.8022%

Cc1cnn(CC2CN(c3ncnc4ccccc34)CCO2)c1 (centres undefined)
Percent Effect (30 µM, 30.03 µM): 53.49%

c1cnn(CC2CN(c3ncnc4[nH]ccc34)CCO2)c1 (centres undefined)
Percent Effect (30 µM): 1.835%

CN(C)CC1CN(c2ncnc3ccsc23)CCO1 (centres undefined)
Percent Effect (30.3 µM, […]): 16.39%

c1cnn(CC2CN(c3ncnc4ccsc34)CCO2)c1 (centres undefined)
Percent Effect (30 µM, 30.03 µM): 45.92%
